According to PubChem BioAssay (Tox21):
Records with an inconclusive call do not appear. Entries that show only a call come without a potency. The source made the active and inactive calls. The call rests on the fitted dose curve; in most records, active means well fitted cell-killing curve with a large enough effect in the repeat runs; inconclusive means weak or mixed curves, or effect the other way; inactive means flat fitted curve, though single readings scatter.

Columns and labels:
[1] = cAMP Responsive Elements (CRE) small molecule antagonists, cell-based qHTS assay: qHTS cell viability counter screen (AID 2060913); further: nearly all actives have a fitted effect of over 40% in size
Method in brief: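 Viability of NKH477-stimulated (0.25 uM final) CRE-bla HEK293T cells is measured by CellTiter-Glo luminescence following 3 hrs compound exposure at 37 C.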

[2] = cAMP Responsive Elements (CRE) small molecule agonists, cell-based qHTS assay: qHTS cell viability counter screen (AID 2060914); further: nearly all actives have a fitted effect of over 50% in size
Method in brief: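 In the same wells as the reporter read, viability of CRE-bla HEK 293T cells was quantified by CellTiter-Glo luminescence after a 3 h compound exposure.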

**Q.** Which Potency [1] does the source give for `CC(=O)c1ccc(O)c(C(N)=O)c1` here?
**A.** inactive

**Q.** And the Potency [2]?
**A.** inactive

**Q.** Which Potency [1] does the source give for `Cc1cc(O)c(C)c(C)c1O` here?
**A.** inactive

**Q.** And the Potency [2]?
**A.** inactive

**Q.** For `CC(=O)NC(Cc1ccccc1)C(=O)O` (centres undefined), which Potency [1] is on record?
**A.** inactive

**Q.** What about the Potency [2] of the same compound?
**A.** inactive

**Q.** Which results are given for `O=c1cc[nH]c(=O)[nH]1`?
**A.** Potency [1]: inactive; Potency [2]: inactive

**Q.** What does the source list for `CCCCCCCCNC`?
**A.** Potency [1]: inactive; Potency [2]: inactive

**Q.** For `Cc1cc(C)c(O)c(C)c1`, which Potency [1] is on record?
**A.** inactive

**Q.** What about the Potency [2] of the same compound?
**A.** inactive

**Q.** Which results are given for `O=C1Nc2cc(Cl)ccc2Oc2ccccc21`?
**A.** Potency [1]: inactive; Potency [2]: inactive

**Q.** For `CCCC(=O)c1ccccc1`, which Potency [1] is on record?
**A.** inactive

**Q.** And the Potency [2]?
**A.** inactive

**Q.** Which results are given for `CC(C)n1c(/C=C/[C@@H](O)C[C@@H](O)CC(=O)O)c(-c2ccc(F)cc2)c2ccccc21`?
**A.** Potency [1]: inactive; Potency [2]: inactive

**Q.** What does the source list for `CC(=O)Nc1c(I)c(NC(C)=O)c(I)c(C(=O)O)c1I`?
**A.** Potency [1]: inactive; Potency [2]: inactive

**Q.** With `C=C(C)C(=O)OCC(O)CO` (centres undefined) as the compound, how does the Potency [1] read?
**A.** inactive

**Q.** What about the Potency [2] of the same compound?
**A.** inactive

**Q.** For `COc1ccc(CN(CCN(C)C)c2ncccn2)cc1`, which Potency [1] is on record?
**A.** inactive

**Q.** What about the Potency [2] of the same compound?
**A.** inactive

**Q.** For `COC(=O)c1cccnc1`, which Potency [1] is on record?
**A.** inactive

**Q.** What about the Potency [2] of the same compound?
**A.** inactive

**Q.** With `O=C(CCCl)NCCc1ccccc1` as the compound, how does the Potency [1] read?
**A.** inactive

**Q.** What about the Potency [2] of the same compound?
**A.** inactive

**Q.** With `CC1CCc2nccnc21` (centres undefined) as the compound, how does the Potency [1] read?
**A.** inactive

**Q.** What about the Potency [2] of the same compound?
**A.** inactive

**Q.** Which Potency [1] does the source give for `CC(O)CC(C)O` (centres undefined) here?
**A.** inactive

**Q.** What about the Potency [2] of the same compound?
**A.** inactive

**Q.** For `CCO[Si](CC(C)C)(OCC)OCC`, which Potency [1] is on record?
**A.** inactive

**Q.** And the Potency [2]?
**A.** inactive

**Q.** Which Potency [1] does the source give for `COC(=O)CC(=O)C(C)(C)C` here?
**A.** inactive

**Q.** What about the Potency [2] of the same compound?
**A.** inactive

**Q.** With `CCN(CC)CCNC(=O)c1cc(Cl)c(N)cc1OC` as the compound, how does the Potency [1] read?
**A.** inactive

**Q.** What about the Potency [2] of the same compound?
**A.** inactive

**Q.** For `CCCCCCCCSCCO`, which Potency [1] is on record?
**A.** inactive

**Q.** And the Potency [2]?
**A.** inactive

**Q.** With `CN1CCN(C2Cc3ccccc3Sc3ccc(Cl)cc32)CC1` (centres undefined) as the compound, how does the Potency [1] read?
**A.** inactive

**Q.** What about the Potency [2] of the same compound?
**A.** inactive

**Q.** For `CCCN(CCC)C(=O)C(CCC(=O)OCCCN1CCN(CCOC(=O)Cc2c(C)n(C(=O)c3ccc(Cl)cc3)c3ccc(OC)cc23)CC1)NC(=O)c1ccccc1` (centres undefined), which Potency [1] is on record?
**A.** inactive

**Q.** And the Potency [2]?
**A.** inactive
